Assays:
Assay type in all cases: functional
Plasmodium falciparum [1] = assay: GSK_TCMDC: Inhibition of Plasmodium falciparum 3D7 in whole red blood cells, using parasite LDH activity as an index of growth. Test compounds present at 2uM
Plasmodium falciparum [2] = assay: GSK_TCMDC: Inhibition of Plasmodium falciparum Dd2 in whole red blood cells, using parasite LDH activity as an index of growth. Test compounds present at 2uM
HepG2 = assay: GSK_TCMDC: Percent inhibition of human HepG2 cell line. Test compounds present at 10uM.

Row | SMILES | Inhibition (Plasmodium falciparum [1]) | Inhibition (Plasmodium falciparum [2]) | Inhibition (HepG2)
1 | O=C(Nc1ccccc1)c1c[nH]cn1 | 92% | 0% | 0%
2 | CCOc1cc(C(=O)NC2CCN(Cc3ccccc3)CC2)ccc1-c1nc2cc(Cl)c(Cl)cc2[nH]1 | 100% | 99% | 24%
3 | CC(=O)Nc1ccc(OCCCCN(Cc2ccccc2OC(F)(F)F)c2ccc(C(F)(F)F)c(C#N)c2)c(Cl)c1 | 89% | 96% | 11%
4 | CN1CCC[C@H]1COc1ccc(CN2CC[C@H](NC(=O)c3ccc(Cl)c(Cl)c3)C2)cc1Br.O=C(O)C(F)(F)F | 100% | 20% | 81%
5 | Cc1ccc(CN2CCC(Oc3cccc(NC(=O)c4ccc(C(F)(F)F)cc4)c3)CC2)cc1.O=C(O)C(F)(F)F | 92% | 15% | 37%
6 | COc1ccc(Nc2ncc3c(-c4cccc(NC(=O)Cc5ccc(F)cc5)c4)c[nH]c3n2)cc1OC | 100% | 90% | 21%
7 | Cl.c1ccc2c(NCCCCCCNc3ccnc4ccccc34)ccnc2c1 | 100% | 12% | 43%
8 | Cl.O=C1COc2ccc(S(=O)(=O)N3CCC[C@@H]3CCN3CCC(c4c[nH]c5cnccc45)CC3)cc2N1 | 100% | 6% | 0%
9 | O=[N+]([O-])c1cc(/C=N/Nc2nc3nonc3nc2Nc2ccc(F)cc2)c(Cl)cc1Cl | 98% | 13% | 5%
10 | CCCCc1cc(NCc2ccncc2)nc(Nc2cccc(OC)c2)n1 | 100% | 56% | 41%

Source: ChEMBL document CHEMBL1157539, “Thousands of chemical starting points for antimalarial lead identification” (Nature, 2010)
